In PubChem BioAssay (EPA / NIEHS):
Calls of active or inactive are those of the source. How the source made its calls: active means hit-call score of the fitted dose curve at least 0.9, where 1 is the maximum; inactive means score below 0.9.

Assays:
[1] = ATG_CRE_CIS: Attagene CIS-FACTORIAL HepG2 Assay for human cAMP Responsive Element (CRE) binding protein 3 (AID 2282926); conditions: HepG2 CRE cis-reporter, Attagene multiplexed mRNA; actives raise or lower the signal
Procedure, shortened: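 Transfected HepG2 were treated for 24 hours, then RNA was extracted and reporter cDNA amplified with sequence-specific primers. Labelled fragments were separated by capillary electrophoresis, and the CRE signal was fitted bidirectionally with DMSO as baseline.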

[2] = target: CCAAT/enhancer-binding protein beta (Homo sapiens) (UniProt P17676); test: ATG_C_EBP_CIS: Attagene CIS-FACTORIAL HepG2 Assay for human CCAAT/Enhancer Binding Protein (C/EBP) beta (AID 2282927); conditions: HepG2 Attagene cis-factorial transcription factor reporter; actives raise or lower the signal
CCAAT/enhancer-binding protein beta (Homo sapiens), sequence (P17676 whole entry, looked up, the tested form may be a part): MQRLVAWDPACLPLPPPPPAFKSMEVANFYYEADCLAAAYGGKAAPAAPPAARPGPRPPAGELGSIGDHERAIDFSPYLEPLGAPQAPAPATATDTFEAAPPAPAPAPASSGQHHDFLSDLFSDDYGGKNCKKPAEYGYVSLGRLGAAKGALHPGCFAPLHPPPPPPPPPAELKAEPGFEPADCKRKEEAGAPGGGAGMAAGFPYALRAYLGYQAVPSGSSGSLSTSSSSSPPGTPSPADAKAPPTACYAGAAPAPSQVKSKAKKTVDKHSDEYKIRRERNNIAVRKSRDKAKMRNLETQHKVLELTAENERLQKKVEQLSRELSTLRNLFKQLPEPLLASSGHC
Procedure, shortened: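 Endogenous C/EBPb-driven reporter transcripts measured in transfected human HepG2 cells at 24 h via RT-PCR and capillary electrophoresis of labelled fragments. Activity fitted in both directions relative to DMSO baseline.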

[3] = ATG_CMV_CIS: Attagene CIS-FACTORIAL HepG2 Assay for human CMV (Internal Marker) (AID 2282928); conditions: HepG2 CMV promoter reporter, transcription factor profiling; actives raise or lower the signal;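 further: endpoint acts as a background internal control marker rather than a target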
Procedure, shortened: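 After transient transfection of HepG2 with reporter transcription units driven by cis-regulatory promoters, cells receive test chemical for 24 h. Labeled reporter amplicons, digested with HpaI, are sized and quantified by capillary electrophoresis against DMSO.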

[4] = ATG_DR4_LXR_CIS: Attagene CIS-FACTORIAL HepG2 Assay for human Liver X Receptor (LXR), DR4 submotif (AID 2282929); conditions: HepG2 Attagene DR4 cis-reporter, mRNA transcription; actives raise or lower the signal
Procedure, shortened: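 The endpoint is DR4-element-driven reporter transcripts after 24 h chemical exposure of transfected HepG2 cells. These were measured via RT-PCR and capillary electrophoresis, and gain or loss of signal was fitted relative to DMSO controls.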

[5] = target: Aryl hydrocarbon receptor (Homo sapiens) (UniProt P35869); test: ATG_Ahr_CIS: Attagene CIS-FACTORIAL HepG2 Assay for human Aryl Hydrocarbon Receptor (Ahr) (AID 2282930); conditions: HepG2 AhR cis-factorial reporter transcription; actives raise or lower the signal
Aryl hydrocarbon receptor (Homo sapiens), sequence (P35869 whole entry, looked up): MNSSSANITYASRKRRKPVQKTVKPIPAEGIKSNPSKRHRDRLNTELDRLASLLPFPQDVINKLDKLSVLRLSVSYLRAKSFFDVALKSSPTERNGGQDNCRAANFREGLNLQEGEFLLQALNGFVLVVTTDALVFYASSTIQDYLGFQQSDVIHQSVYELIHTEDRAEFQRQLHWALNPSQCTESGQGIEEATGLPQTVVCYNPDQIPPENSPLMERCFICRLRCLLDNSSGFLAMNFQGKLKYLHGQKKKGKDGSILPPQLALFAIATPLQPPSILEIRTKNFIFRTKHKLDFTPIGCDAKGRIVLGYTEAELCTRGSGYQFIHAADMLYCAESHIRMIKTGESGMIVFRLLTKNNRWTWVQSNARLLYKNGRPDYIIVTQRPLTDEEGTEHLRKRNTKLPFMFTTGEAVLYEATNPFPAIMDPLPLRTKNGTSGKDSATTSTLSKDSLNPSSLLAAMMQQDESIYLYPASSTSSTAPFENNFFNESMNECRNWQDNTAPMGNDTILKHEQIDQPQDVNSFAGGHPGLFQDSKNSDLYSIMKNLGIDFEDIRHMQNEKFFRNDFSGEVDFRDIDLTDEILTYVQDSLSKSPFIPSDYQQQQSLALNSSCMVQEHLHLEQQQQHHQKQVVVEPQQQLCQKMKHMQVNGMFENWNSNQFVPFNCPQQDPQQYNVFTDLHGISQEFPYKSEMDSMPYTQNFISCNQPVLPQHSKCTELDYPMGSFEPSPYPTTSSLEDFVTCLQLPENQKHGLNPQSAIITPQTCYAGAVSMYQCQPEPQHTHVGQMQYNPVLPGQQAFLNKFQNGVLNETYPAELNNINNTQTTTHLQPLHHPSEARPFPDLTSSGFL
Procedure, shortened: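 Reporter mRNA levels, quantified by RT-PCR and fluorescent capillary electrophoresis, reflect endogenous AhR transcriptional activity in HepG2 cells carrying transfected cis-promoter reporter constructs. Readout at 24 h post-dose; gain or loss fitted against DMSO baseline.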

[6] = ATG_AP_1_CIS: Attagene CIS-FACTORIAL HepG2 Assay for human Activator Protein 1 (AP-1) (AID 2282931); conditions: HepG2 Attagene cis-factorial AP-1 reporter mRNA; actives raise or lower the signal
Procedure, shortened: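 Readout is reporter transcript level from endogenous transcription factor activity, quantified by RT-PCR with fluorescent primer extension and capillary electrophoresis. Transiently transfected HepG2 cells, 24 h exposure. Curves fitted both directions versus DMSO.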

[7] = ATG_AP_2_CIS: Attagene CIS-FACTORIAL HepG2 Assay for human Activator Protein 2 (AP-2) (AID 2282932); conditions: HepG2 AP-2 cis-reporter, Attagene transcription factor profiling; actives raise or lower the signal
Procedure, shortened: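 HepG2, transient MRTU transfection, cis-regulated reporters; 24 h compound exposure; RNA isolated, RT-PCR, 6-FAM labelling, HpaI digest, CE fluorescence. DMSO = negative control/baseline, bidirectional fit.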

[8] = ATG_BRE_CIS: Attagene CIS-FACTORIAL HepG2 Assay for human Bone Morphogenetic Protein (BMP) Response Element (BRE) (AID 2282933); conditions: HepG2 BMP response element reporter, Attagene transcription factor profiling; actives raise or lower the signal
Procedure, shortened: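 A HepG2 multiplex reporter system measured inducible reporter mRNA 24 h post-dosing. Detection: RT-PCR, 6-FAM primer extension, HpaI digestion, capillary electrophoresis. Activity fitted bidirectionally relative to DMSO.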

[9] = target: Retinoic acid receptor alpha (Homo sapiens) (UniProt P10276); test: ATG_DR5_RAR_CIS: Attagene CIS-FACTORIAL HepG2 Assay for human Retinoic Acid Receptor Alpha (RARE), DR5 submotif (AID 2282934); conditions: HepG2 Attagene cis-factorial RARE DR5 reporter, mRNA; actives raise or lower the signal;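 on AC50: reporter responds to endogenous RAR alpha beta and gamma in HepG2 not RARA alone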
Retinoic acid receptor alpha (Homo sapiens), sequence (P10276 whole entry, looked up): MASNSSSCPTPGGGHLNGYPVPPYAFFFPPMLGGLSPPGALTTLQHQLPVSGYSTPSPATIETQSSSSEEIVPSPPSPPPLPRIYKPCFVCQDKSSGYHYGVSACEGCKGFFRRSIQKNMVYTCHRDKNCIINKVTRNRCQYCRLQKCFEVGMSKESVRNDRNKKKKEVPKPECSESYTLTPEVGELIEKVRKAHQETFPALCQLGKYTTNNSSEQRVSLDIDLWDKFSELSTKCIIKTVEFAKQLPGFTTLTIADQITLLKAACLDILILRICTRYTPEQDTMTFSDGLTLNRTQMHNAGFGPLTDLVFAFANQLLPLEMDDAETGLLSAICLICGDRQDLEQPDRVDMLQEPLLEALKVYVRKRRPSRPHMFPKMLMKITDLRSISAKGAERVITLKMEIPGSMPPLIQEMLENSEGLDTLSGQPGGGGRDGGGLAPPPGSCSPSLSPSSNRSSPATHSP
Procedure, shortened: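 Reporter transcripts from a DR5-regulated unit, measured via RT-PCR plus capillary electrophoresis, reflect endogenous RAR activity in transiently transfected human HepG2 liver cells. Exposure lasted 24 h; gain or loss of signal scored against DMSO.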

[10] = target: Transcription factor E2F1 (Homo sapiens) (UniProt Q01094); test: ATG_E2F_CIS: Attagene CIS-FACTORIAL HepG2 Assay for human E2F Transcription Factor 1 (AID 2282935); conditions: HepG2 Attagene cis-reporter, E2F reporter RNA transcripts; actives raise or lower the signal
Transcription factor E2F1 (Homo sapiens), sequence (Q01094 whole entry, looked up): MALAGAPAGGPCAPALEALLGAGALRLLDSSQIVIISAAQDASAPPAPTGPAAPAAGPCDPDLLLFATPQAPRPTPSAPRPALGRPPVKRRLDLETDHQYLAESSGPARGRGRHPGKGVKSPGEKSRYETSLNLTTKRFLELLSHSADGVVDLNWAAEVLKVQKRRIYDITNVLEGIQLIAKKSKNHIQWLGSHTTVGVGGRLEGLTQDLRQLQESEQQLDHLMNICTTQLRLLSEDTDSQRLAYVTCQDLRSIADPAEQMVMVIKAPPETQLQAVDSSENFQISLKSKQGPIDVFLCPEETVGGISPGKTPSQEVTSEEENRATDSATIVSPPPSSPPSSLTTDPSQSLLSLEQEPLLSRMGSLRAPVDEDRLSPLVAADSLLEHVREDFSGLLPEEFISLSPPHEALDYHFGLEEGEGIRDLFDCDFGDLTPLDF
Procedure, shortened: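 Cis-element reporter mRNA induction in transiently transfected HepG2, 24 h exposure. Activity fitted in both directions relative to DMSO negative control.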

[11] = ATG_E_Box_CIS: Attagene CIS-FACTORIAL HepG2 Assay for human Enhancer Box (E-box) (AID 2282936); conditions: HepG2 E-box cis-reporter transcription, actives raise or lower the signal
Procedure, shortened: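 Cells: HepG2 (human liver), transient MRTU transfection. Exposure 24 h. RNA → oligo(dT) RT → PCR → 6-FAM label → HpaI → CE. Activity fitted both directions relative to DMSO.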

[12] = ATG_M_61_CIS: Attagene CIS-FACTORIAL HepG2 Assay for M61 Transcription Factor (Internal Marker) (AID 2282937); conditions: HepG2 Attagene CIS-FACTORIAL M61 internal marker reporter; actives raise or lower the signal
Procedure, shortened: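 Readout is reporter mRNA by RT-PCR, fluorescent primer extension and capillary electrophoresis, with gain or loss fitted relative to DMSO. Transfected HepG2 cells carrying endogenous-TF-driven cis reporters were exposed to chemicals for 24 hours.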

[13] = ATG_EGR_CIS: Attagene CIS-FACTORIAL HepG2 Assay for human Early Growth Response 1 (EGR1) (AID 2282938); conditions: HepG2 Attagene CIS-FACTORIAL EGR reporter mRNA; actives raise or lower the signal
Procedure, shortened: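 After 24 h compound exposure, RNA from reporter-transfected HepG2 cells was reverse-transcribed, PCR-amplified, fluorescently labelled and resolved by capillary electrophoresis. EGR1 reporter transcript changes, up or down, were fitted against DMSO, reflecting endogenous transcription-factor activity.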

[14] = ATG_M_19_CIS: Attagene CIS-FACTORIAL HepG2 Assay for M19 Transcription Factor (Internal Marker) (AID 2282939); conditions: HepG2 Attagene CIS-FACTORIAL M19 internal marker reporter; actives raise or lower the signal
Procedure, shortened: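 Chemical-treated HepG2 (24 h) with MRTU constructs; reporter transcripts detected by fluorescent RT-PCR fragment analysis on capillary electrophoresis. Internal background marker, DMSO as baseline.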

[15] = ATG_Ets_CIS: Attagene CIS-FACTORIAL HepG2 Assay for human Erythroblast Transformation Specific (ETS) (AID 2282941); conditions: HepG2 ETS cis-reporter transcription, actives raise or lower the signal
Procedure, shortened: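 Human HepG2 hepatoma cells were transiently transfected with promoter-driven reporter constructs and treated for 24 hours. Reporter transcripts were quantified by RT-PCR with fluorescent primer extension; bidirectional curve fitting used DMSO as reference.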

[16] = target: Hepatocyte nuclear factor 3-beta (Homo sapiens) (UniProt Q9Y261); test: ATG_FoxA2_CIS: Attagene CIS-FACTORIAL HepG2 Assay for human Forkhead box A2 (FOXA2) (AID 2282942); conditions: HepG2 cis-reporter transcription factor activity, 24 h; actives raise or lower the signal
Hepatocyte nuclear factor 3-beta (Homo sapiens), sequence (Q9Y261 whole entry, looked up): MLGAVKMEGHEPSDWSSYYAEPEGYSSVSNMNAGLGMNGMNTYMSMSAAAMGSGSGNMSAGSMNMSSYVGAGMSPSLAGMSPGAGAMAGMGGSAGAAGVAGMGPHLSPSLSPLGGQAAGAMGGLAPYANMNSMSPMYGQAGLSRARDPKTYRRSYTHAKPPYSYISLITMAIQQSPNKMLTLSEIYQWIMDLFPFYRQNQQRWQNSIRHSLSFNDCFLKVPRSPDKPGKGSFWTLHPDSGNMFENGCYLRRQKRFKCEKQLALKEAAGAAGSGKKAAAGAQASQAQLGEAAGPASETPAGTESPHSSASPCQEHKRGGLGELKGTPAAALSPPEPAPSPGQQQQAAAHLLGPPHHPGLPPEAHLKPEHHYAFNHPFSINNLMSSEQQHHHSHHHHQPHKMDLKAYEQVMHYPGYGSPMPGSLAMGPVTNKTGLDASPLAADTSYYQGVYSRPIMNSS
Procedure, shortened: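 Endogenous transcription factor activity is captured via cis-element-driven reporter transcripts in transfected HepG2. Total RNA taken at 24 h post-dosing; labelled RT-PCR products resolved by capillary electrophoresis. Gain or loss fitted versus DMSO.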

[17] = ATG_FoxO_CIS: Attagene CIS-FACTORIAL HepG2 Assay for human Forkhead box O (FoxO) (AID 2282943); conditions: HepG2 Attagene cis-reporter, FoxO element, mRNA; actives raise or lower the signal
Procedure, shortened: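 Endogenous transcription factor activity read from multiplexed cis-promoter reporter transcripts in transiently transfected HepG2, 24 h after dosing. Reporter RNA measured via RT-PCR plus capillary electrophoresis of FAM-labeled products; gain or loss relative to DMSO.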

[18] = ATG_GATA_CIS: Attagene CIS-FACTORIAL HepG2 Assay for human GATA Binding Protein (AID 2282944); conditions: HepG2 GATA cis-element reporter, Attagene multiplex mRNA; actives raise or lower the signal
Procedure, shortened: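 Transfected cis-reporter HepG2 cells were treated with chemicals for 24 hours. Total RNA was then converted to cDNA, amplified with reporter-specific primers and analysed by fluorescent capillary electrophoresis, using DMSO-treated wells as baseline.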

[19] = ATG_GLI_CIS: Attagene CIS-FACTORIAL HepG2 Assay for human Zinc Finger Protein GLI1 (AID 2282945); conditions: HepG2, Attagene cis-factorial reporter mRNA, GLI element; actives raise or lower the signal
Procedure, shortened: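 Bidirectional curve fits relative to DMSO, using reporter mRNA levels from RT-PCR plus capillary electrophoresis. Cells were HepG2 transiently carrying cis-regulated reporter constructs, harvested 24 h after dosing.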

[20] = ATG_ERE_CIS: Attagene CIS-FACTORIAL HepG2 Assay for Estrogen Response Element (ERE) (AID 2282940); conditions: HepG2 ERE cis-reporter, Attagene RNA transcript; actives raise or lower the signal
Procedure, shortened: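 Human liver cells (HepG2) bearing transiently transfected, promoter-regulated reporter units were exposed 24 h. Reporter mRNA induction was detected by capillary electrophoresis of labelled RT-PCR products and fitted bidirectionally to DMSO.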

Measured: AC50

CC(C)=CCCC(C)CC(=O)O (stereo not drawn)
not listed: [20]
inactive: all other assays above

C#CC(C)N(C)C(=O)Nc1ccc(Cl)cc1 (stereo not drawn)
not listed: [19] | [20]
inactive: all other assays above

CC(C)CCOC(=O)c1ccccc1
not listed: [20]
inactive: all other assays above

CCCCCCOC(=O)C(C)C
not listed: [20]
inactive: all other assays above

CC(C)NCC(O)COc1ccc(CC(N)=O)cc1 (stereo not drawn)
not listed: [16]
inactive: all other assays above

CC(C)(CO)[C@@H](O)C(=O)NCCC(=O)O
inactive: all assays above

CCOC(=O)CN
not listed: [20]
inactive: all other assays above

CC(=O)C1(C)CC2=C(CCCC2(C)C)CC1C (stereo not drawn)
active: [3] 76.8 µM | [4] 179 µM | [5] 126 µM | [6] 93.3 µM | [7] 76.1 µM | [9] 100 µM | [11] 83.2 µM | [14] 157 µM | [16] 181 µM | [17] 100 µM | [19] 53.8 µM
inactive: [1] | [2] | [8] | [10] | [12] | [13] | [15] | [18]

C[C@@H]1CCN(C(=O)[C@H](CCCN=C(N)N)NS(=O)(=O)c2cccc3c2NC[C@H](C)C3)[C@@H](C(=O)O)C1
inactive: all assays above

Nc1ccc2c(O)cc(S(=O)(=O)O)cc2c1
active: [5] 25.9 µM
not listed: [19] | [20]
inactive: all other assays above

CCCCCCC(C)Nc1ccc(Nc2ccccc2)cc1 (stereo not drawn)
active: [3] 21.8 µM | [4] 44.4 µM | [6] 28.9 µM | [8] 50.5 µM
not listed: [19] | [20]
inactive: all other assays above

CCCC(O)C(O)CO (stereo not drawn)
active: [5] 0.16 µM
not listed: [20]
inactive: all other assays above

CCCCCCCCCCCCCCN(CCO)CCO
active: [4] 13.8 µM
not listed: [19] | [20]
inactive: all other assays above

O=C(O)CCCCCCCCC(=O)O
not listed: [20]
inactive: all other assays above

CCCCCCOC(=O)CCC
not listed: [20]
inactive: all other assays above
